TRPV1 ag: agonists of human vanilloid receptor 1 (TRPV1); hit rate 0.19% among 320,000; Q8NER1; activation, % at 8.33 µM; AID 540275; TRPV1-expressing cells, Fluo-8 calcium influx, agonist mode; in the data active means activation above about 80%; inconclusive means between about 30% and that limit
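TRPV1-expressing cells were cultured overnight at 35.5C and loaded with Fluo-8 calcium dye for 40 to 90 min at room temperature. After a 10 s baseline, compound was added and calcium influx was read kinetically for 3 min (ex 480/em 520 nm).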
TRPV1 PAM: enhances activation of the human vanilloid receptor TRPV1 | Q8NER1 | TRPV1-expressing cells, Fluo-8 calcium influx, capsaicin EC20 potentiation | potentiation, % at 8.33 µM | hit rate 0.02% among 320,000 | AID 540277; in the data active means potentiation above about 80%; inconclusive means between about 30% and that limit
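Cells expressing TRPV1 were dye-loaded with Fluo-8 and read kinetically: 10 s baseline, 3 min after compound (agonist portion), then 2 min after EC20 capsaicin (allosteric enhancer portion). Calcium-bound dye fluorescence at 480/520 nm.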
TRPML1 inh: blocks the human TRPML1 channel; Q9GZU1; TRPML1-inducible cells, Ca2+ dye fluorescence, FDSS; stronger effect = lower value; inhibition of EC80 agonist-evoked calcium signal; activity change, negative = inhibition, % (no concentration beside the values); hit rate 0.02% among 390,000; AID 624415; in the data active means activity change below about -50%; inconclusive means between about -30% and that limit;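 further: stimulus is agonist 54-4 at its EC80 concentration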
Target sequence (Q9GZU1 whole entry, looked up): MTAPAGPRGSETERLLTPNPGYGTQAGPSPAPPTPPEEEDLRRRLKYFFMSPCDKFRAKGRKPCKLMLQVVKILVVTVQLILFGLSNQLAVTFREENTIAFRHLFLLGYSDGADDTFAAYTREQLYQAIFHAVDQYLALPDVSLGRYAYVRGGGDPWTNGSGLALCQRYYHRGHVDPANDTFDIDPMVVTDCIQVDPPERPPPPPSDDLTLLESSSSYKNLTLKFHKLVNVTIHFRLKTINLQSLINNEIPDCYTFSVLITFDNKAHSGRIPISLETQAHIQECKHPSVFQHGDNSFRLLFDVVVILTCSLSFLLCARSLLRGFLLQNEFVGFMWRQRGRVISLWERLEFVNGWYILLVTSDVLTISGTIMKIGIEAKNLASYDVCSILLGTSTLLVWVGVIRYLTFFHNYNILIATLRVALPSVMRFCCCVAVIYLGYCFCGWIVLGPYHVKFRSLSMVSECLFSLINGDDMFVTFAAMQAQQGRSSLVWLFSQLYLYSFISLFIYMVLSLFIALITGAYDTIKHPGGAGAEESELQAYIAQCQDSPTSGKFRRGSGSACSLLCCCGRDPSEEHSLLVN
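Tet-induced TRPML1-DL cells loaded with Ca8 no-wash calcium dye were read kinetically on FDSS. Compound addition was followed by EC80 agonist 54-4 (4 uM final); inhibition was read over 110 s.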
TRPML1 ag: agonists of human TRPML1 channel | AID 624414 | TRPML1-expressing cells, Ca2+ dye fluorescence, FDSS | Q9GZU1 | hit rate 0.12% among 410,000 | activation, % (concentration not given with the values); in the data active means activation above about 50%; inconclusive means mostly about 30% to 49%
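Tetracycline-induced TRPML1-DL cells are seeded and incubated overnight before loading with a no-wash Ca2+ dye and quencher. Agonist activity is taken from the 110 s fluorescence read following compound pin-transfer on an FDSS, before EC80 54-4 challenge.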
Each line names hits and unclear results; the compound was inactive in the other large screens. Only some compounds are listed: those with a hit (about 0.27% of all), similar ones and a draw of the others.

CC(=O)Nc1ccc(/C=N/N2C(=O)NC(C)(c3ccc(OC(F)F)cc3)C2=O)cc1 (centres undefined)	TRPML1 ag 50
O=C(Nc1ccc(Cl)cc1)Nc1cccc2nsnc12	TRPV1 ag 87
CC(C)(C)OC(=O)N1CCC(c2c(C(=O)N3CCN(Cc4ccccc4)CC3)cnn2-c2cccc(Cl)c2)CC1	TRPML1 ag 92 (no result: TRPV1 ag, TRPV1 PAM)
COc1cccc(CNC(=S)Nc2ccc(Cl)cc2C)c1	TRPV1 ag 81
CCCN1C(=O)c2cccc3c(N4CCCCC4)ccc(c23)C1=O	none
Cc1ccc(N2C(=O)c3cccc4c(N)ccc(c34)C2=O)c2cccnc12	TRPV1 ag 94, TRPML1 ag 90
Nn1c(Cc2ccccc2)nc2ccccc2c1=O	none (no result: TRPV1 ag, TRPV1 PAM)
COc1ccc(C2=NN(C(=O)CCC(=O)O)C(c3ccccc3)C2)cc1 (centres undefined)	none
CC1=CC(C)=Nc2ccccc2N1	none
COc1ccc(N=Cc2sc(O)c3ccccc23)cc1	TRPML1 ag 84
COc1ccccc1N1CCN(C(=O)c2cnn(-c3cccc(Cl)c3)c2C2CCN(C(=O)OC(C)(C)C)CC2)CC1	TRPML1 ag 67 (no result: TRPV1 ag, TRPV1 PAM)
O=[N+]([O-])c1cnccc1Nc1ccc(Cl)cc1	TRPV1 ag inconclusive
CC1(c2ccc(OC(F)F)cc2)NC(=O)N(CC(=O)Nc2ccc3[nH]c(=O)[nH]c3c2)C1=O (centres undefined)	TRPV1 PAM 81
CC(C)(C)OC(=O)N1CCC(c2c(C(=O)N3CCN(C4CCCCC4)CC3)cnn2-c2ccccc2)CC1	none
CCCCCC[n+]1ccccc1/C=C/c1ccc(N(C)C)cc1	TRPML1 ag 69 (no result: TRPV1 ag, TRPV1 PAM)
O=C(Nc1ccc(Br)cc1)c1cc2ccccn2n1	TRPV1 ag 85
Cc1cc(Cl)ccc1NC(=S)NCc1ccccc1	TRPV1 ag inconclusive
Cc1nn(C)c(C)c1N1C(=O)c2cccc3c(N)ccc(c23)C1=O	TRPV1 ag 93, TRPML1 ag 94
Cc1nn(-c2ccccc2)nc1C(=O)Nc1ccc2[nH]ncc2c1	TRPV1 ag 91
CC1CCN(C(=O)Cn2c(=O)n(Cc3ccc4c(c3)OCO4)c(=O)c3ccccc32)CC1	none
O=C(NCCc1ccc(Cl)cc1)c1cc2ccccn2n1	TRPV1 ag 87
S=C(NCc1ccc(Cl)cc1)Nc1ccc(Cl)cc1Cl	TRPV1 ag inconclusive
CC(=O)Nc1cccc(Nc2nc(-c3ccccc3F)nc3ccccc23)c1	TRPV1 ag 96
Cc1nn(C)c(C)c1N1C(=O)c2cccc3c(Br)ccc(c23)C1=O	TRPV1 PAM inconclusive
CC(C)(C)OC(=O)N1CCC(c2c(C(=O)N3CCC(c4ccccc4)C3)cnn2-c2cccc(Cl)c2)CC1 (centres undefined)	TRPML1 ag 57 (no result: TRPV1 ag, TRPV1 PAM)
COc1ccc(S(=O)(=O)Nc2cc3c(C(C)=O)c(C)oc3c3ccccc23)cc1	TRPV1 ag inconclusive, TRPML1 ag 62
O=C(c1ccccc1Oc1ccc(C(F)(F)F)cc1[N+](=O)[O-])N1CCOCC1	TRPV1 PAM inconclusive
Fc1ccc(CNC(=S)Nc2ccc(Cl)cc2Cl)cc1	TRPV1 ag 88
CCOC(=O)N1CCC(n2c(SCC(=O)N3CCC(C)CC3)nc3ccccc3c2=O)CC1	TRPV1 ag 81
CC1CCN(C(=O)CSc2nc3ccccc3c(=O)n2Cc2ccc3c(c2)OCO3)CC1	TRPV1 ag 82
CCC(=O)N1CCN(c2nc(-c3ccccc3)c3c(c2C#N)CCCC3)CC1	TRPV1 ag 102
Cc1c(NC(=O)Cn2nc(C(=O)O)c3ccccc3c2=O)c(=O)n(-c2ccccc2)n1C	none
O=C(CCc1c[nH]c2ccccc12)NCCc1ccc(Cl)cc1	TRPV1 ag 80
CC(C)(C)OC(=O)N1CCC(c2c(C(=O)N3CCC(c4ccccc4)C3)cnn2-c2ccc(Cl)cc2)CC1 (centres undefined)	none (no result: TRPV1 ag, TRPV1 PAM)
CCOC(=O)n1c(SCC(N)=O)nc2ccccc21	none
CCO[C@@H]1OC(C(=O)NC2CC2)=C[C@H](c2ccc3c(c2)OCO3)[C@H]1CCCO	none
COc1cc(/C=C/c2ccc3ccccc3[n+]2C)cc(OC)c1OC	none (no result: TRPV1 ag, TRPV1 PAM, TRPML1 inh)
CCCCNc1ccc2c3c(cccc13)C(=O)N(CCCC)C2=O	TRPV1 ag 92, TRPML1 ag 110
CCc1ccc(NC(=O)c2cc3ccccn3n2)cc1	none (no result: TRPV1 ag, TRPV1 PAM)
O=C(Nc1ccccc1Cl)c1ccccc1Oc1ccc(C(F)(F)F)cc1[N+](=O)[O-]	TRPML1 ag 55
Cc1ccc2nc(-c3cccnc3)oc2c1	none
C=C[C@@H]1c2ccccc2N(S(=O)(=O)c2ccc(C)cc2)[C@H](c2ccc(C(F)(F)F)cc2)C1(C#N)C#N	none
O=C(NCCc1ccc(Cl)cc1)c1cccs1	TRPV1 ag 81
CC1CCN(C(=O)c2cnn(-c3cccc(Cl)c3)c2C2CCN(C(=O)OC(C)(C)C)CC2)CC1	none (no result: TRPV1 ag, TRPV1 PAM)
Cc1nn(-c2ccccc2)nc1C(=O)NN	TRPV1 PAM inconclusive
C=C[C@@H]1c2cc(C)ccc2N(S(=O)(=O)c2ccc(C)cc2)[C@H](c2ccc(C(C)(F)F)cc2)C1(C#N)C#N	TRPML1 ag 51 (no result: TRPV1 ag, TRPV1 PAM, TRPML1 inh)
CCOC(=O)c1cc2c(=O)n3ccccc3nc2n(CCCOC)c1=NC(=O)c1ccncc1	none
O=C(NCc1ccncc1)Nc1ccc(Cl)cc1Cl	TRPV1 ag inconclusive
Cc1ccc(C2CCN(C(=O)c3cnn(-c4cccc(Cl)c4)c3C3CCN(C(=O)OC(C)(C)C)CC3)C2)cc1 (centres undefined)	TRPML1 ag 59 (no result: TRPV1 ag, TRPV1 PAM)
COc1ccc(CN(C)C(=O)CNC(=O)Cc2cccc3ccccc23)c(OC)c1OC	none
Cc1cccc(NC(=O)CC2CCC2)c1	none
O=C(N/N=C/c1c(O)ccc2ccccc12)c1cccc(C(F)(F)F)c1	TRPV1 ag inconclusive, TRPML1 ag 92
S=C(NCc1ccncc1)Nc1ccc(Cl)cc1Cl	TRPV1 ag 80
Cc1ccc(-n2ncc(C(=O)N3CCN(Cc4ccccc4)CC3)c2C2CCN(C(=O)OC(C)(C)C)CC2)cc1	none (no result: TRPV1 ag, TRPV1 PAM)
CCCCc1nc(N2CCN(C(=O)c3ccco3)CC2)c(C#N)c2c1CCCC2	TRPV1 ag 86
Nn1c(Cc2ccccc2)nc2cc(Cl)ccc2c1=O	TRPV1 PAM 95
CCN1C(=O)c2cccc3c(N)ccc(c23)C1=O	TRPV1 ag 198
COc1ccc(N=Cc2c(O)c3ccccc3n2C(C)=O)cc1	TRPV1 ag inconclusive
Cc1cccc(-n2ncc(C(=O)N3CCN(C4CCCCC4)CC3)c2C2CCN(C(=O)OC(C)(C)C)CC2)c1	TRPML1 inh inconclusive, TRPML1 ag 91 (no result: TRPV1 ag, TRPV1 PAM)
COc1cccc(NC(=O)CN2C(=O)NC(CCc3ccccc3)C2=O)c1 (centres undefined)	none
COc1ccc(C2(C)NC(=O)N(CC(=O)Nc3ccc4[nH]c(=O)[nH]c4c3)C2=O)cc1 (centres undefined)	none
Cc1ccc(N2CCN(S(=O)(=O)c3ccc(F)c(C)c3)CC2)c(C)c1	TRPML1 ag 50
Fc1cccc(/C=N/Nc2nc3ccccc3[nH]2)c1	none
Cc1ccc(N2C(=O)C3N=NN(CC(=O)N4N=C(c5ccccc5)CC4c4ccccc4)C3C2=O)cc1 (centres undefined)	TRPV1 PAM 84
